{
  "source": "PubChem BioAssay",
  "note": "Activity calls are given as the source filed them. No rule for the calls is given here.",
  "data": [
    {"target": "Pantothenate synthetase (Mycobacterium tuberculosis (strain ATCC 25618 / H37Rv)) (UniProt P9WIL5)", "sequence (P9WIL5 whole entry, looked up)": "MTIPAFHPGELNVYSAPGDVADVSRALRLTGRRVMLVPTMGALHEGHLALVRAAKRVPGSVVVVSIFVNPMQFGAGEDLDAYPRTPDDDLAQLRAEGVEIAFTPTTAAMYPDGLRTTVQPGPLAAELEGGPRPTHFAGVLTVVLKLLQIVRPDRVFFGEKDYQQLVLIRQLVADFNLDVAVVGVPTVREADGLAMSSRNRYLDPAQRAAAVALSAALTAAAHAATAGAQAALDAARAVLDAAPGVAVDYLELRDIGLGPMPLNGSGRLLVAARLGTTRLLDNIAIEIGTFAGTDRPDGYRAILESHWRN", "assay": "Coupled enzyme confirmation of inhibitors against recombinant Mtb PanC (AID 375);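 also: 0% = full reaction with vehicle and 100% = no enzyme background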", "conditions": "coupled enzyme assay; at 10 µM, stronger effect = higher value", "values": [
      {"smiles": "CCCc1nc(NCc2ccncc2)c2nnn(Cc3ccccc3F)c2n1", "inhibition": "0% (inactive)"},
      {"smiles": "O=C(CCCCn1c(=O)[nH]c2ccsc2c1=O)NCc1cccnc1", "inhibition": "5% (inactive)"},
      {"smiles": "CCCSc1nnc2nc3c(nn12)c1ccccc1n3C", "inhibition": "0% (inactive)"},
      {"smiles": "CCOc1cccc(C(=O)N(Cc2ccco2)C2CCS(=O)(=O)C2)c1", "note": "(stereo not given)", "inhibition": "6% (inactive)"},
      {"smiles": "CCOC(=O)Cc1nnc2c(Nc3ccccc3F)nc3nonc3n12", "inhibition": "7% (inactive)"},
      {"smiles": "CCOC(=O)N1CCN(S(=O)(=O)c2cc(C)c(C)cc2C)CC1", "inhibition": "0% (inactive)"},
      {"smiles": "c1ccc(-c2nnc(SCc3nc4ccccc4[nH]3)o2)cc1", "inhibition": "0% (inactive)"},
      {"smiles": "CC(=O)O[C@@]12CO[C@@H]1C[C@H](O)[C@@]1(C)C(=O)[C@H](O)C3=C(C)[C@@H](OC(=O)[C@H](O)[C@@H](NC(=O)OC(C)(C)C)c4ccccc4)C[C@](O)([C@@H](OC(=O)c4ccccc4)[C@H]21)C3(C)C", "inhibition": "0% (inactive)"},
      {"smiles": "Cc1cccc(C(OC(=O)c2ccco2)C(=O)NCc2ccccc2)n1", "note": "(stereo not given)", "inhibition": "4% (inactive)"},
      {"smiles": "COc1ccc(CCNC(=O)COc2ccc(S(=O)(=O)N3CCOCC3)cc2)cc1", "inhibition": "6% (inactive)"},
      {"smiles": "O=C1c2oc3ccccc3c(=O)c2C(c2cccnc2)N1Cc1ccco1", "note": "(stereo not given)", "inhibition": "0% (inactive)"},
      {"smiles": "CCOC(=O)C1CCCN(CC(=O)NC2CC2)C1", "note": "(stereo not given)", "inhibition": "6% (inactive)"},
      {"smiles": "Cc1[nH]c(=O)[nH]c(=O)c1S(=O)(=O)N1CCCC(C(=O)NCc2ccco2)C1", "note": "(stereo not given)", "inhibition": "5% (inactive)"},
      {"smiles": "Cc1occc1-c1nnc(SCC(=O)N2CCOCC2)n1Cc1ccco1", "inhibition": "6% (inactive)"},
      {"smiles": "Brc1cccc(-c2cnc3n2CCCCC3)c1", "inhibition": "4% (inactive)"},
      {"smiles": "O=C(COC(=O)c1cccc(S(=O)(=O)N2CCc3ccccc32)c1)NC1CCS(=O)(=O)C1", "note": "(stereo not given)", "inhibition": "0% (inactive)"},
      {"smiles": "Cc1ccc(C)n1NC(=O)c1ccco1", "inhibition": "0% (inactive)"},
      {"smiles": "CCOC(=O)C1=C(C)Nc2nnnn2C1c1ccc(OC)c(Br)c1", "note": "(stereo not given)", "inhibition": "1% (inactive)"},
      {"smiles": "COc1cc2c(C)nc(C)c(C#N)c2cc1OC", "inhibition": "0% (inactive)"},
      {"smiles": "CN(C(=O)c1ccncc1)C1CC(C)(C)N(O)C(C)(C)C1", "inhibition": "0% (inactive)"},
      {"smiles": "CCOC(=O)c1ccc(NC(=O)N2CCN(CCc3ccccc3)CC2)cc1", "inhibition": "0% (inactive)"},
      {"smiles": "CCOC(=O)C1CSC(CC(=O)Nc2ccc(Cl)cc2)C(=O)N1", "note": "(stereo not given)", "inhibition": "0% (inactive)"},
      {"smiles": "COc1ccc(N2CCN(CCNS(=O)(=O)c3cccc4nsnc34)CC2)cc1", "inhibition": "2% (inactive)"},
      {"smiles": "CCOC(=O)N1CCN(C(=O)c2ccc3nc4ccsc4c(=O)n3c2)CC1", "inhibition": "2% (inactive)"},
      {"smiles": "Cc1oc2nc(SCCCC(=O)NCCCO)nc(N)c2c1C", "inhibition": "2% (inactive)"},
      {"smiles": "C=CCOc1cccc(C2/C(=C(\\O)c3ccc(F)cc3)C(=O)C(=O)N2CCN(C)C)c1", "note": "(stereo not given)", "inhibition": "0% (inactive)"},
      {"smiles": "Cc1ccc2[nH]c(=O)c3cc(C(=O)NCCN4CCN(C)CC4)sc3c2c1", "inhibition": "0% (inactive)"},
      {"smiles": "COc1cccc(-c2cc(C(=O)N3CCCc4ccccc43)no2)c1", "inhibition": "0% (inactive)"},
      {"smiles": "O=C1c2ccccc2NC2CCCCCN12", "note": "(stereo not given)", "inhibition": "0% (inactive)"},
      {"smiles": "CS(=O)(=O)N(CC(=O)NCc1ccncc1)Cc1ccc(Cl)cc1", "inhibition": "0% (inactive)"},
      {"smiles": "COCCN1C=C(C(=O)OC)C(c2cc3c(cc2Br)OCO3)C(C(=O)OC)=C1", "inhibition": "0% (inactive)"},
      {"smiles": "CCn1c(=O)cc(OCC(=O)Nc2cc(C)ccn2)c2ccccc21", "inhibition": "0% (inactive)"},
      {"smiles": "CCC1Oc2ccc(C)cc2N(CC(=O)N(Cc2cccnc2)Cc2ccc(C)o2)C1=O", "note": "(stereo not given)", "inhibition": "4% (inactive)"},
      {"smiles": "CCn1c(SCC(=O)NCCc2ccc(Cl)cc2)nnc1-c1cccs1", "inhibition": "1% (inactive)"},
      {"smiles": "COc1ccccc1N(C)S(=O)(=O)c1ccc(C(=O)NC2=NCCS2)cc1", "inhibition": "7% (inactive)"},
      {"smiles": "O=C(c1ccc2c(c1)OCO2)N1CCNc2ccccc2C1", "inhibition": "0% (inactive)"},
      {"smiles": "COc1ccccc1N1CCN(C(=O)c2c(-c3c(Cl)cccc3Cl)noc2C)CC1", "inhibition": "0% (inactive)"},
      {"smiles": "CCN(c1ccc(OC)cc1)S(=O)(=O)c1ccc2c(c1)CCN2C(=O)CCC(=O)O", "inhibition": "0% (inactive)"},
      {"smiles": "COc1ccccc1-c1cc(C(=O)Nc2cc(C)nn2-c2ccccc2)no1", "inhibition": "6% (inactive)"},
      {"smiles": "CCCCN(CCCC)CCCOC(=O)c1ccc(N)cc1", "inhibition": "0% (inactive)"}
    ]}
  ]
}
